The full list was thinned out, with hits kept by preference.
PKA inh: PKA (human) kinase inhibition; inhibition, % at 6 µM; PKA Kemptide phosphorylation, Kinase-Glo ATP luminescence; hit rate 0.1% among 65,000; P17612;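 active = inhibition above the screen-wide mean inhibition plus 3 SD, cut at about 21% in these data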
ROCK2 inh: blocks human Rho kinase 2 activity; O75116; purified ROCK2, Kinase-Glo ATP depletion luminescence; inhibition, % at 6 µM; hit rate 0.35% among 60,000; AID 604;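 active = inhibition above the screen-wide mean inhibition plus 3 SD, cut at about 18% in these data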;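 also: plate controls were DMSO wells for no effect and Y-27632 control wells after no-enzyme background subtraction for full effect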
D1 mod: allosterically modulates the human D1 dopamine receptor; P21728; HEK293 D1, CRE-luciferase, dopamine EC30 potentiation; actives deviate in either direction; B-score at 10 µM; hit rate 5.9% among 58,000;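 active = luminescence count or its row- and column-corrected plate score outside the 99.7% band of the plate's sample wells, on either side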
hDAT+cocaine: changed human dopamine transporter uptake under cocaine IC80. Q01959. LLC-PK1 hDAT cells, [14C]-dopamine uptake with cocaine IC80; actives deviate in either direction. B-score at 10 µM. hit rate 1.3% among 110,000. AID 449768;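 active = Z score or B-score, a plate-position-corrected score, falls beyond the plate's 99.7% confidence bounds, in either direction; inactive = both scores lie inside the 99.7% bounds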;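 also: scored against the spread of the other compound wells on the same plate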
Target sequence (Q01959 whole entry, looked up): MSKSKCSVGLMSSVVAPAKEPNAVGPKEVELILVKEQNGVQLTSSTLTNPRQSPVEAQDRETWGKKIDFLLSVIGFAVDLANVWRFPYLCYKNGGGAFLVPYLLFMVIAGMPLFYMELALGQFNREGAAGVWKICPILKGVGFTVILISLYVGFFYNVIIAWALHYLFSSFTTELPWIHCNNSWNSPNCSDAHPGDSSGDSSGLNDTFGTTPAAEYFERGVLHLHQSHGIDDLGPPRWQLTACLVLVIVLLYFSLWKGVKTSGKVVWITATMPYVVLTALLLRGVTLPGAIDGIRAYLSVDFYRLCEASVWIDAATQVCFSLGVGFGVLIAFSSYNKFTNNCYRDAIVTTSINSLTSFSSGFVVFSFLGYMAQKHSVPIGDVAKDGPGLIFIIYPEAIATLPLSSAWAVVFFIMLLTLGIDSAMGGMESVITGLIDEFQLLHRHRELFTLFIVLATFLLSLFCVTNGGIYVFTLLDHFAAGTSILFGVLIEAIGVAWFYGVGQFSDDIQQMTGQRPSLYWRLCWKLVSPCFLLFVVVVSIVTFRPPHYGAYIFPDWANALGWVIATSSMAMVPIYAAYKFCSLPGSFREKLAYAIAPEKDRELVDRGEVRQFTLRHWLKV
* marks the source's active call; other numbers are inactive results; nt = no result shown.

SMILES	PKA inh	ROCK2 inh	D1 mod	hDAT+cocaine
Cc1oc(-c2ccc(Cl)cc2)nc1CN1CCC(C(=O)N2CCN(Cc3ccccc3)CC2)CC1	6	1	0.32	nt
Cc1ccc(S(=O)(=O)C2(C(=O)Nc3cccc(F)c3)CC2)cc1	4	3	0.25	0.28
O=S(=O)(Nc1ccc(O)c(CN2CCCCC2)c1)c1ccccc1	1	-8	0.035	1.6*
COCCCN(C(=O)Nc1ccccc1)C(C)c1ccncc1 (stereo not given)	12	4	0.68	-0.23
N=c1c2c(n(Cc3cccc(Cl)c3)c3c1CCC3)CCCC2	nt	nt	nt	-9.3*
Cc1ccccc1Cn1nnc(-c2cccc(C(=O)O)c2)n1	2	4	-2.7*	-0.12
Cc1ccc(CNC(=O)CCc2nc3ccccc3c(=O)[nH]2)cc1	2	1	-0.0087	0.28
O=C(Cc1cccs1)N1CCN(c2ccccn2)CC1	6	5	-4.5*	0.32
Cc1ccc(S(=O)(=O)N(C)Cc2ccc(-c3nnc4n3CCC4)cc2)cc1	1	3	0.21	2.2*
Cc1ccc(-c2c(C)sc(=NC(=O)c3ccco3)n2C)cc1	nt	nt	nt	-0.13
Nc1ccc(-c2nc3c(Cl)cc(N)cc3[nH]2)cc1	-6	-4	-2.6*	1.7
CCCCCCCCC[n+]1cccc2c3ccccc3ccc21	nt	nt	nt	3.2*
CCn1c(SCC(=O)Nc2ccc3c(c2)c2ccccc2n3CC)nnc1-c1cnccn1	8	5	nt	2.5*
CCCn1c(SCCc2ccccc2)nc2c1c(=O)[nH]c(=O)n2C	5	1	0.32	-1.9
O=c1[nH]c(Nc2nc3ccccc3o2)nc2c1CCCC2	-1	0	-6.4*	0.6
COCCOC(=O)C1=C(C)NC2=C(C(=O)CC(C)(C)C2)C1c1ccc(N(C)C)cc1 (stereo not given)	6	3	-5.8*	0.97
CC1(C)C[C@H](O)[C@@]23C[C@@H](OC2=O)[C@]2(C)C(=CCC4[C@@]5(C)CC[C@H](O)C(C)(C)C5CC[C@]42C)[C@@H]3C1 (stereo not given in full)	nt	nt	nt	-0.55
CCCCNc1nc(-c2ccccc2)cc(C(F)(F)F)c1C(N)=O	nt	nt	nt	0.049
COc1cc(SC)ccc1C(=O)Nc1ccc2c(c1)OCCO2	8	6	-4.2*	3.4*
O=C1N2c3ccccc3CCc3cccc(c32)C1(O)C(F)(F)F (stereo not given)	-5	0	-2.7*	-2.2
COc1ccc(OC)c(N/C=C2/CCCCC2=O)c1	0	2	1.9	0.82
C[C@H]1[C@@H](OC(=O)CCC(=O)O)O[C@@H]2OC3(C)CC[C@H]4[C@H](C)CC[C@@H]1[C@@]24OO3	nt	nt	nt	0.58
COc1ccc(C(=O)c2c[nH]c3ccccc23)cc1	nt	nt	-2.2*	0.33
O=C(Cn1c(C(=O)N2CCN(C3CCCC3)CC2)cc2sccc21)c1ccccc1	4	6	-1.8	2.5*
Cc1cc(C)c2nc(N3CCCC(C(=O)N4CCN(c5ncccn5)CC4)C3)sc2c1 (stereo not given)	nt	nt	nt	0.03
SMILES	PKA inh	ROCK2 inh	D1 mod	hDAT+cocaine
COc1ccc2[nH]c(=O)c(CN(C(=O)c3ccccn3)C3CCCCC3)cc2c1	11	2	1.4	0.25
CCN(CC)c1ccc(NC(=O)c2ccco2)cc1	6	4	-3*	0.099
CCOC(=O)c1c(NC(=O)CCN2CCOCC2)sc2c1CC(C)(C)OC2	7	9	2	2.8*
O=C(CCS(=O)(=O)c1cccc2nsnc12)NC1CCCCCC1	nt	nt	nt	0.58
CCOc1ccccc1C(=O)Nc1ccc2nc(N3CCN(c4ncccn4)CC3)cc(C)c2c1	8	nt	-0.25	nt
O=C(NC1=NCCS1)c1ccc(OCC2CCCO2)cc1 (stereo not given)	6	2	-3*	-1
O=S(=O)(NC1CC1)c1ccc(S(=O)(=O)N(Cc2ccccn2)C2CCCC2)cc1	nt	nt	nt	0.7
CCOC(=O)c1ccccc1NC(=O)c1ccccc1SC	0	1	-0.046	-0.65
CC(=O)C1=C(C)NC(SCC(N)=O)=C(C#N)C1c1sccc1C (stereo not given)	nt	nt	nt	6.9*
O=C(NC1CC1)c1ccc(-c2nc3ccccc3s2)s1	1	-7	-6*	0.017
COc1ccc(NC(=O)c2cc(-c3ccc(C)o3)nc3ccccc23)cc1OC	-18	-30	-4.7*	-0.076
Cc1[nH]c2ccccc2c1SCc1ccccc1	nt	nt	nt	-2.7*
O=C(Nc1ccccc1C(F)(F)F)N1CCC(n2c(=O)[nH]c3ccccc32)CC1	1	2	0.049	0.086
COC(=O)[C@@]1(Cc2ccc(F)cc2)[C@H]2c3cc(C(=O)N4CCCC4)n(CCc4ccccn4)c3C[C@H]2CN1C(=O)c1ccccc1	nt	nt	nt	-0.19
O=C1CCCC2=C1C(O)(C(F)(F)F)C(=O)N2Cc1ccccc1 (stereo not given)	8	3	-0.17	-0.36
CCN(c1ccc(NC(=O)COC(=O)c2ccc3ccccc3n2)cc1)C(C)C	nt	nt	nt	-2.8*
O=C(NCc1cccnc1)C1CC(=O)N(C2CCCCC2)C1 (stereo not given)	1	1	-0.18	0.41
COc1cc(-c2nc3n(n2)C(c2cccc(OC)c2OC)C2=C(CCCC2=O)N3)cc(OC)c1OC (stereo not given)	11	5	-0.046	2.7*
Cc1ccc(C2/C(=C(\O)c3cnn(-c4ccccc4)c3C)C(=O)C(=O)N2CCN(C)C)o1 (stereo not given)	4	10	-0.49	-2.4*
Cc1nc2ccccc2c2nc3ccccc3n12	nt	nt	2	-0.24
COc1ccc(C2CCCN2C(=O)Nc2ccc(F)cc2)cc1OC (stereo not given)	-9	-1	1.7	nt
COC(=O)C1N2C(=O)[C@@H](NC(=O)COc3ccccc3)[C@H]2SC1(C)C (stereo not given in full)	nt	nt	nt	-0.025
CN(CCO)c1ncnc2nc[nH]c12	15	37*	nt	-0.66
O=C(Nc1ccncc1)c1ccc(F)cc1	nt	nt	nt	-0.25
COc1ccccc1OC(=O)CN1C(=O)c2ccccc2C1=O	nt	nt	nt	0.29
SMILES	PKA inh	ROCK2 inh	D1 mod	hDAT+cocaine
O=C(CSc1nnc2ccccn12)NC(=O)NC1CCCCC1	9	3	-5.5*	-0.16
NC(=O)c1sc2nc3c(c(-c4cccnc4)c2c1N)CCC3	nt	nt	nt	-9.1*
CC(C)(C)NC(=O)CN(C(=O)CNC(=O)c1cccs1)c1ccc2c(c1)OCCO2	nt	nt	nt	0.74
CCN(CC)S(=O)(=O)c1ccc(Cl)c(C(=O)NC)c1	8	5	-5.2*	-1.1
O=C(Cn1c(C(=O)NCC2CCCO2)cc2sccc21)c1ccccc1 (stereo not given)	5	10	0.3	0.15
CCSc1oc(-c2ccccc2)nc1S(=O)(=O)c1ccccc1	8	4	1.9	0.21
Cc1ccc2cc3cc(C(=O)N(C)C4CCCCC4)oc3nc2c1	0	-6	-3.5*	nt
CC(C)OC(=O)Cn1cnc2ccc(Br)cc2c1=O	2	-2	-0.88	0.15
Cc1ccccc1NC(=O)Cn1c(C)nc2ccc(N)cc2c1=O	nt	nt	nt	-0.003
COc1cc(C(=O)OCC(=O)Nc2c(F)c(F)c(F)c(F)c2F)cc(OC)c1OC	6	1	1.2	3.7*
CCOC(=O)C1=C(c2ccccc2)OC(N)=C(C#N)C1C1CCCCC1 (stereo not given)	nt	nt	nt	-1.7*
Cn1c(=O)oc2cc(S(=O)(=O)Nc3ccc4c(c3)OCCO4)ccc21	-6	2	-1.4	-0.078

Screening data: PubChem BioAssay, several laboratories
